# From PubChem BioAssay AID1224864 (Chung Lab, Department of Pediatrics, Emory University, 2016)
# Several values for one entry are separate records, joined by “and”; a condition that tells them apart may be missing. Identical values can stand only once. The whole screen tested about 2,000 compounds, of which about 20 (1%) were called active. How the calls were made is not given here. The full list was thinned out, with actives kept by preference. Residues, ends and D or L forms follow the SMILES beside them.
# Molecular target: Cystic fibrosis transmembrane conductance regulator (Homo sapiens) (UniProt P13569)
# Assay: correctors of F508del-CFTR surface localization, primary screen, imaging, HeLa, high-content microscopy, immunofluorescence (AID 1224864);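 further: HeLa cells stably expressing F508del-CFTR stained with 3G11 antibody against NBD1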;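 on plasma membrane CFTR intensity: mean immunofluorescence in a thin cell-margin band taken as plasma membrane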
# Conditions: PM immunofluorescence imaging, 24 h, at 10 µM, stronger effect = higher value, relative to vehicle wells set at 100; total CFTR intensity: measured here: total cellular F508del-CFTR signal
# Sequence of Cystic fibrosis transmembrane conductance regulator (Homo sapiens) (P13569 whole entry, looked up, stated change not applied): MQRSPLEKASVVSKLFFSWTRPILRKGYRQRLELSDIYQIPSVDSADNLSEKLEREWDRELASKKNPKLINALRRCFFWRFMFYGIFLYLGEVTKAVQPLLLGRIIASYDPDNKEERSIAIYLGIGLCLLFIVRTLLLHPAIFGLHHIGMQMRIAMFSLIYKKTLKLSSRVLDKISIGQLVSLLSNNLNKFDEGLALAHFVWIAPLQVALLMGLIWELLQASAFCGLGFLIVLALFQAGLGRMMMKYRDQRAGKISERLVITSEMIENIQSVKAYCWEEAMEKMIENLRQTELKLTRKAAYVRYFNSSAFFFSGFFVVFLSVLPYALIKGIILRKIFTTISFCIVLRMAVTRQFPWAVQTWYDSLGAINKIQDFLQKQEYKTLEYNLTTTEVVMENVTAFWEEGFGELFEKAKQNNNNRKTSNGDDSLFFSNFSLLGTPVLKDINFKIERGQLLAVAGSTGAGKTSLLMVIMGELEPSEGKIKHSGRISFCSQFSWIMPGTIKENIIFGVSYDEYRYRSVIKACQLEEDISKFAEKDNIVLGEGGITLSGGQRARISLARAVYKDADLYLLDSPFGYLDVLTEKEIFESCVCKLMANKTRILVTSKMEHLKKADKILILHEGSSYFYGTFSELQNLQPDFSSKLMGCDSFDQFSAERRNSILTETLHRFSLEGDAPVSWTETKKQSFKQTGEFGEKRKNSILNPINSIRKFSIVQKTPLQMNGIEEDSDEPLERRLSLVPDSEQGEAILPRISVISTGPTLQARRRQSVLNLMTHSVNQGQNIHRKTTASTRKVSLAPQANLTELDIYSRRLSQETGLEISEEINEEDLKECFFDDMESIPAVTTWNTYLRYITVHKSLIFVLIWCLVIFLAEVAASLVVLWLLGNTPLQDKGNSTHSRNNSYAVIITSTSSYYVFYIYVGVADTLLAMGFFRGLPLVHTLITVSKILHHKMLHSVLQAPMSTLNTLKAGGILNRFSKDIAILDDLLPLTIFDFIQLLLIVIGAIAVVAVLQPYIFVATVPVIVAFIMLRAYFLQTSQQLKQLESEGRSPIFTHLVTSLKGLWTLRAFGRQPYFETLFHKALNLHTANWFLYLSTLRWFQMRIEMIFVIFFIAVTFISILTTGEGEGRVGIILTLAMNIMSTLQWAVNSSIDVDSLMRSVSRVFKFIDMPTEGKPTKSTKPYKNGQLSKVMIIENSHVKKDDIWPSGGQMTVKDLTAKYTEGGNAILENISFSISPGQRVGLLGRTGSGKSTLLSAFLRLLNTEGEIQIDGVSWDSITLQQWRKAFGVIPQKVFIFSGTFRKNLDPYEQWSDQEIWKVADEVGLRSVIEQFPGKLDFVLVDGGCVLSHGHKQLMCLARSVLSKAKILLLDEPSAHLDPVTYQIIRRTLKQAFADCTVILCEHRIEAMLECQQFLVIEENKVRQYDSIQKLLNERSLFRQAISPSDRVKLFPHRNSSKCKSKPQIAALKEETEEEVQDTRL
Compound,plasma membrane CFTR intensity,total CFTR intensity
O=C1C=CC(=O)C(C2=C3C(=O)N(CCc4ccccc4)CC(=O)N3CCC2)=C1,108% (active),124%
CCCCC/C=C\C[C@H](O)/C=C/c1cccc(C[C@H](O)CCCCO)n1,107% (active),126%
Cn1c2[n+](c3ccc(Cl)cc3c1=O)Cc1ccccc1-2,78% (inactive),85%
COc1ccc(CNC(=O)c2cc3c(=O)n4ccccc4nc3n(Cc3cccnc3)c2=N)cc1,556% (inactive),561%
CC1CCCc2sc3ncn(N)c(=N)c3c21 (stereo unspecified),71% (inactive),71%
CC(=O)[C@H]1CC[C@H]2[C@@H]3CCC4=CC(=O)CC[C@]4(C)[C@H]3CC[C@]12C,81% (inactive),85%
COC1CCN(C(=O)c2ccc(OC3CCN(Cc4ccccn4)CC3)cc2)CC1,81% (inactive),75%
O=C(NNC(=O)c1cccs1)c1ccco1,93% (inactive),90%
O=C1OC(=O)C2C1[C@@H]1CC[C@H]2O1 (stereo partly specified),120% (active),133%
CCOC(=O)Cc1c(C)nc(N)[nH]c1=O,82% (inactive),81%
COc1cccc(CC2CC(=O)N(c3ccc4c(C)cc(=O)oc4c3)C2=O)c1 (stereo unspecified),77% (inactive),83%
COC1CCCCC1Nc1ccc(C)c(C)c1 (stereo unspecified),80% (inactive),82%
COc1ccc2c(c1OC)C(=O)NC(C)=C(C(=O)OC(C)(C)C)C2O (stereo unspecified),87% (inactive),90%
Cc1ccc2c(c1)c1c(n2C)C(=O)CCC1,76% (inactive),75%
Cn1nc(-c2ccc(Cl)cc2)nc2c(=O)n(C)c(=O)nc1-2,84% (inactive),86%
Cc1cc(-c2nn(-c3ccccc3F)cc2CN2CCCC(O)C2)c(C)s1 (stereo unspecified),75% (inactive),76%
CN/C(=C/[N+](=O)[O-])NCCSCc1ccc(CN(C)C)o1,88% (inactive),83%
CCOC(=O)C1(CCCc2ccccc2)CCN(C2CCN(C(C)=O)CC2)CC1,94% (inactive),101%
CC(=O)Nc1nnc(S(N)(=O)=O)s1,87% (inactive),89%
CC(=O)OCC(=O)[C@@]1(O)CC[C@H]2[C@@H]3CCC4=CC(=O)C=C[C@]4(C)[C@H]3[C@@H](O)C[C@@]21C,89% (inactive),94%
CCC(C(=O)Nc1ccc2c(c1)OCCO2)c1ccccc1 (stereo unspecified),78% (inactive),76%
O=C(CCCC(=O)OCC1CCCO1)OCC1CCCO1 (stereo unspecified),84% (inactive),84%

Compound,plasma membrane CFTR intensity,total CFTR intensity
Cn1cc(CN2CCC(C(=O)N3CCCCC3)CC2)c(-c2ccccc2F)n1,79% (inactive),72%
O=C(NCc1ccc2c(c1)OCO2)c1ccc2c(c1)OCCO2,80% (inactive),80%
O=C(CN1C(=O)c2ccccc2S1(=O)=O)Nc1ccccc1,84% (inactive),82%
O=C(/C=C/c1ccco1)NCc1ccc2c(c1)OCO2,79% (inactive),77%
CCCCOc1cc(C(=O)NCCN(CC)CC)c2ccccc2n1,105% (inactive) and 91% (inactive),109% and 93%
O=C(N/N=C\c1cc([N+](=O)[O-])ccc1N1CCOCC1)c1ccccn1,79% (inactive),75%
COC(=O)c1ccc(NC(=O)c2ccccc2SC)cc1,81% (inactive),79%
CC1(C)CC(c2csc(N)n2)CCO1 (stereo unspecified),90% (inactive),92%
C[C@H]1O[C@H]1P(=O)(O)O,103% (inactive),108%
C=CCC1(Cl)C(=O)C(Cl)=C(N2CCOCC2)C1(OC)OC (stereo unspecified),77% (inactive),77%
CC(=O)c1c(N)nc2n(c1=O)CCCCC2,80% (inactive),78%
CC(COc1ccccc1)NC(C)C(O)c1ccc(O)cc1 (stereo unspecified),104% (active),121%
COc1ccc(/C=C\c2cc(OC)c(OC)cc2CC[N+](C)(C)C)cc1OC,81% (inactive),82%
O=C(Oc1ccccc1)Oc1ccc2c(c1)oc(=O)c1ccccc12,120% (active),140%
CCOC(=O)C1C2C=CC3(CN(c4ccc(Cl)c(F)c4)C(=O)C13)O2 (stereo unspecified),84% (inactive),83%
CC1=C/C(=N\N=C2/NC(=O)C(CC(=O)Nc3ccccc3F)S2)CC(C)(C)C1 (stereo unspecified),65% (inactive),65%
O=C1CC(c2ccc(OCCCCCOc3ccc(C4CC(=O)NC4=O)cc3)cc2)C(=O)N1 (stereo unspecified),96% (inactive),95%
CCC(C(=O)OCCN(CC)CC)c1ccccc1 (stereo unspecified),95% (inactive),100%
COC(=O)c1cc(-c2ccc(C)o2)nc2ccccc12,96% (inactive),99%
COc1ccc(OC(C)C(=O)Nc2ccc([N+](=O)[O-])cc2)cc1 (stereo unspecified),76% (inactive),72%
CC(C)OC(=O)C1C(=O)CC(C)(O)C(C(=O)OC(C)C)C1c1cccc(O)c1 (stereo unspecified),77% (inactive),78%
CC(=O)N1c2ccccc2C(C)=CC1(C)C,80% (inactive),87%

Compound,plasma membrane CFTR intensity,total CFTR intensity
CC[N+]1(C)CC2CCC(C)(C1)C2(C)C (stereo unspecified),72% (inactive),75%
Cc1cc(O)c2/c(=N/N)c(-c3csc(C)n3)coc2c1,69% (inactive),71%
CC(C)(CO)CNC(=O)CC1C(=O)NCCN1CC(c1ccccc1)c1ccccc1 (stereo unspecified),85% (inactive),89%
O=C(CCCCC(=O)NC1CCCC1)NC1CCCC1,90% (inactive),90%
Cc1ccc2c(c1)C(C)(C)[C@]1(C)NC(=O)CCN21,94% (inactive),97%
COC(=O)c1ccccc1NC(=O)c1ccc(COc2ccc3c(c2)CCC3)cc1,84% (inactive),83%
COc1ccccc1NC(=O)N1CCc2[nH]c3ccc(Cl)cc3c2C1,92% (inactive),84%
N#C/C(=C/c1ccccc1)C(=O)NCc1ccccc1,124% (active),125%
CN(CCCN1CCOCC1)Cc1cn(C)nc1-c1ccccc1F,84% (inactive),87%
O=C(Cc1ccccc1)NNC(=O)Cc1ccccc1,74% (inactive),77%
CCc1cccc2c1NC1(CCCC1)CC2C (stereo unspecified),74% (inactive),89%
CCC(CO)NCCNC(CC)CO (stereo unspecified),86% (inactive),88%
O[C@@H](CNC[C@H](O)c1ccccc1)c1ccccc1,90% (inactive),84%
COc1cc(CNc2nnnn2C)ccc1OCc1ccc(F)cc1Cl,79% (inactive),78%
CC(=O)NC(CC(C)C)C(=O)NC(Cc1ccccc1)C(N)=O (stereo not drawn) (Ac-Leu-Phe-NH2; configuration not given here),91% (inactive),94%
Cc1ccc(-c2nn(-c3cccc(F)c3)cc2CN2CCN(c3ccccn3)CC2)o1,69% (inactive),69%
C(=C\c1ccccc1)/CN1CCN(C(c2ccccc2)c2ccccc2)CC1,107% (active),125%
CCN1C(=O)C(CC(=O)Nc2ccc(F)cc2)N(Cc2ccc3c(c2)OCO3)C1=S (stereo unspecified),81% (inactive),81%
Cc1ncc(CN2CCC(CO)(CCc3ccccc3)CC2)s1,75% (inactive),75%
CC1(C)Cc2ccccc2-c2n[nH]c(=S)n21,93% (inactive),97%
CC(C)(C)C(=O)NC(=S)NNC(=O)c1ccncc1,94% (inactive),90%
CC(=O)Nc1ccc(S(=O)(=O)c2ccc(N)cc2)cc1,97% (inactive),95%

Compound,plasma membrane CFTR intensity,total CFTR intensity
Cc1ncoc1C(=O)N1CCCC(C(=O)c2ccc(-c3ccccc3)c(F)c2)C1 (stereo unspecified),82% (inactive),75%
C=CCNc1nc2c(c(=O)n(C)c(=O)n2C)n1CC(=C)C,82% (inactive),80%
CC(COc1ccccc1)N(CCCl)Cc1ccccc1 (stereo unspecified),78% (inactive),80%
CCOC(=O)c1ccccc1NC(=O)c1ccc(F)cc1,101% (inactive),103%
CC(C)OC(=O)CC1C(=O)NCCN1C(=S)NC(=O)c1ccccc1Cl (stereo unspecified),79% (inactive),80%
C#C[C@]1(O)CC[C@H]2[C@@H]3CCc4cc(OC)ccc4[C@H]3CC[C@@]21C,133% (active),141%
CC(C)CN1CCN(Cc2cccn2-c2ccccn2)CC1CCO (stereo unspecified),88% (inactive),88%
O=c1[nH]c(Cc2ccccc2)nc2c1oc1ccccc12,78% (inactive),79%
Cc1ccc(CN2CCN(CCCc3ccccc3)CC2CCO)cc1 (stereo unspecified),82% (inactive),85%
COc1cc(C(=O)OCCCN(C)C)cc(OC)c1OC,89% (inactive),84%
Cc1cc(C(=O)NC(CC(C)C)C(=O)O)cc(C)c1[N+](=O)[O-] (stereo unspecified),73% (inactive),71%
O=C(/C=C/c1ccccc1)NCC1(c2ccccc2)CCOCC1,87% (inactive),84%
CN1C(=O)C(O)(CC(=O)c2ccccc2O)c2cc(Br)ccc21 (stereo unspecified),159% (inactive),190%
C/C(=N\N=C1/NC(=O)C(CC(=O)Nc2ccc(Cl)cc2)S1)c1ccco1 (stereo unspecified),81% (inactive),80%
O=c1c2[nH]c3ccccc3c2ncn1CCC1=CCCCC1,87% (inactive),88%
COc1ccc2c(c1)c(=O)oc1cc3occ(C(C)(C)C)c3cc12,92% (inactive),88%
CC(C)NC[C@@H](O)c1ccc(O)c(O)c1,100% (inactive),111%
O=C(CCC1CCCN(C(=O)c2ccsc2)C1)NCc1ccc(F)c(F)c1 (stereo unspecified),81% (inactive),83%
CC(=O)SC1CC2=CC(=O)CCC2(C)C2CCC3(C)C(CCC34CCC(=O)O4)C12 (stereo unspecified),177% (active),233%
CC(C)CC(=O)N(Cc1ccc(F)cc1)C1CCS(=O)(=O)C1 (stereo unspecified),96% (inactive),98%
CN(C)c1ccc(CNCCC(Cc2ccccc2)c2ccco2)cc1 (stereo unspecified),50% (inactive),41%
COc1ccc(C2c3c(n[nH]c3C)CC(C)(O)C2C(C)=O)cc1OC (stereo unspecified),87% (inactive),86%
